Among the data in PubChem BioAssay (NCI) are growth values, retold here.

Among the test systems are SK-MEL-2 melanoma; EKVX NSCLC; SN12C renal; UO-31 renal; TK-10 renal; ACHN renal; CAKI-1 renal; A498 renal; HL-60(TB) leukemia; CCRF-CEM leukemia.
What all share (assay): NCI-60 one-dose screen, 48 h (100 = growth as untreated, 0 = no growth, -100 = all killed)
Details in all cases: 10 µM unless noted

“And” between values parts separate entries of the source, which are not always exact repeats. Equal entries are not always repeated. This is part of a sample that, as a whole, favours compounds with a hit. Of some 83,000 tested, about 20% had one in any assay.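 A percent growth of 40 corresponds to 60% growth inhibition; 0 means no net growth; -100 means all cells died. Active threshold: below 10.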 The source made the active and inactive calls.

On to `CC[C@H](C)[C@H](NC(=O)[C@H]1CCCCN1C)C(=O)N(C)[C@H](C[C@@H](OC(C)=O)c1cccc(C(=O)N[C@@H](Cc2ccccc2)C[C@H](C)C(=O)OC)n1)C(C)C`, for which the growth was 22.1% (inactive) with SK-MEL-2 melanoma; 53.4% (inactive) with EKVX NSCLC; 29.8% (inactive) in the experiment with SN12C renal; 40.7% (inactive) with UO-31 renal; 34.4% (inactive) in the experiment with TK-10 renal; 24.6% (inactive) in the experiment with ACHN renal. Also, the growth with CAKI-1 renal is 25.4% (inactive); with A498 renal, -5.01% (active); with HL-60(TB) leukemia it was -42.9% (active); in the experiment on CCRF-CEM leukemia, 14.4% (inactive).

Turning to `CC[C@H](C)[C@H](NC(=O)[C@H]1CCCCN1C)C(=O)N(C)[C@H](CCc1nc(C(=O)N[C@@H](Cc2ccccc2)C[C@H](C)C(=O)O)cs1)C(C)C`, the growth is 32.3% (inactive) in the experiment on SK-MEL-2 melanoma; 47.7% (inactive) with EKVX NSCLC; 46.8% (inactive) in the experiment with SN12C renal; 49% (inactive) with UO-31 renal; 49.4% (inactive) in the experiment with TK-10 renal; 47% (inactive) with ACHN renal. In addition, the growth was 51.2% (inactive) with CAKI-1 renal, -7.5% (active) in the experiment on A498 renal, -34.5% (active) with HL-60(TB) leukemia and 14.9% (inactive) in the experiment with CCRF-CEM leukemia.

Consider `Nc1ccc(P(=O)(O)O)cc1`, for which the growth in the experiment with SK-MEL-2 melanoma is 120% (inactive) and 99.4% (inactive); with EKVX NSCLC, 95.7% (inactive); in the experiment with SN12C renal, 103% (inactive) and 101% (inactive); in the experiment on UO-31 renal, 90.8% (inactive) and 91.8% (inactive); in the experiment on TK-10 renal it was 119% (inactive) and 97.4% (inactive); with ACHN renal, 98.7% (inactive) and 105% (inactive). Besides, the growth is 102% (inactive) and 99.5% (inactive) in the experiment with CAKI-1 renal; 105% (inactive) and 108% (inactive) with A498 renal; 136% (inactive) and 106% (inactive) with HL-60(TB) leukemia; 97.5% (inactive) and 95.4% (inactive) with CCRF-CEM leukemia.

As to `Cc1cc[c-]cc1.Fc1c[c-]c(-c2ccccn2)c(F)c1.N#CCC[PH+](CCC#N)c1ccccc1.[Pt+2]`, the growth in the experiment with SK-MEL-2 melanoma is 59.4% (inactive); in the experiment on EKVX NSCLC, 56.8% (inactive); with SN12C renal, 23.9% (inactive); in the experiment on UO-31 renal, 24.7% (inactive); in the experiment with TK-10 renal it was 106% (inactive); in the experiment with ACHN renal, 6.91% (active). Also, the growth in the experiment on CAKI-1 renal is 14.8% (inactive); in the experiment with A498 renal, 52.3% (inactive); with HL-60(TB) leukemia, 2.54% (active); in the experiment on CCRF-CEM leukemia, 10% (inactive).

With `Cc1nc2ccccc2c(=O)n1-c1ccccc1F`, the growth in the experiment with SK-MEL-2 melanoma is 105% (inactive); with EKVX NSCLC it was 89.3% (inactive); with SN12C renal, 95% (inactive); with UO-31 renal it was 88.1% (inactive); in the experiment on TK-10 renal it was 98% (inactive); in the experiment with CAKI-1 renal, 96.4% (inactive). The growth in the experiment on A498 renal is 84.5% (inactive); in the experiment on HL-60(TB) leukemia it was 89.3% (inactive); in the experiment with CCRF-CEM leukemia it was 99.1% (inactive).

For the compound `CN(C)c1ccc(C=C2C(=O)NC(=O)NC2=O)cc1`, the growth is 105% (inactive) in the experiment on SK-MEL-2 melanoma; 92.4% (inactive) with EKVX NSCLC; 77.5% (inactive) with SN12C renal; 92.9% (inactive) in the experiment on UO-31 renal; 109% (inactive) with TK-10 renal; 89.3% (inactive) with ACHN renal. The growth in the experiment with CAKI-1 renal was 78.9% (inactive); in the experiment on A498 renal, 58.2% (inactive); with HL-60(TB) leukemia it was 102% (inactive); in the experiment with CCRF-CEM leukemia, 115% (inactive).

On to `Clc1ccc(COC(Cn2ccnc2)c2ccc(Cl)cc2Cl)c(Cl)c1` (stereo unspecified), for which the growth was 69.7% (inactive) and 87% (inactive) with SK-MEL-2 melanoma; 48.6% (inactive) and 59.2% (inactive) in the experiment on EKVX NSCLC; 53.6% (inactive) and 73.9% (inactive) with SN12C renal; 25.8% (inactive) and 35.5% (inactive) in the experiment on UO-31 renal; 62.1% (inactive) and 73.5% (inactive) with TK-10 renal; 53.8% (inactive) and 72.4% (inactive) in the experiment with ACHN renal. For the same compound, the growth was 29.6% (inactive) and 53.7% (inactive) in the experiment with CAKI-1 renal; 46.1% (inactive) in the experiment on A498 renal; -0.421% (active) and 18.6% (inactive) in the experiment on HL-60(TB) leukemia; 51% (inactive) and 53.5% (inactive) with CCRF-CEM leukemia.

Consider `COc1ccc(CN)cc1OC`, for which the growth was 112% (inactive) in the experiment with SK-MEL-2 melanoma; 121% (inactive) with EKVX NSCLC; 98.7% (inactive) and 98.1% (inactive) in the experiment on SN12C renal; 96.8% (inactive) and 82.6% (inactive) with UO-31 renal; 127% (inactive) and 115% (inactive) in the experiment on TK-10 renal; 101% (inactive) with CAKI-1 renal. Besides, the growth was 124% (inactive) and 85% (inactive) in the experiment with A498 renal; 98% (inactive) with HL-60(TB) leukemia; 116% (inactive) and 97.7% (inactive) in the experiment with CCRF-CEM leukemia.

As for `C[C@]12CCc3sc(Nc4ccc(F)cc4)nc3C1=CC[C@@H]1[C@@H]2CC[C@]2(C)C(=O)CC[C@@H]12`, the growth with SK-MEL-2 melanoma was 76.8% (inactive); with EKVX NSCLC, 78.3% (inactive); in the experiment on SN12C renal, 73.8% (inactive); with UO-31 renal it was 59.8% (inactive); in the experiment on TK-10 renal it was 94.4% (inactive); with CAKI-1 renal, 68% (inactive). The growth with A498 renal was 75.7% (inactive); in the experiment with HL-60(TB) leukemia, 49.8% (inactive); in the experiment on CCRF-CEM leukemia, 14% (inactive).

Take `C[Se]/C=C1/C(=O)N(c2c(Cl)cccc2Cl)c2ccccc21`: the growth in the experiment on SK-MEL-2 melanoma was 51.1% (inactive); in the experiment on EKVX NSCLC, 24% (inactive); in the experiment with SN12C renal, -35.7% (active); in the experiment with UO-31 renal, -96.5% (active); with TK-10 renal it was 11.6% (inactive); with CAKI-1 renal, 2.44% (active). The values for the growth with A498 renal, in the experiment with HL-60(TB) leukemia and in the experiment on CCRF-CEM leukemia were 11.5% (inactive), -39.7% (active) and 10.2% (inactive), respectively.

As for `CSc1cc(/C=C(\C)[C@@H]2C[C@@H]3O[C@]3(C)CCC[C@H](C)[C@H](O)[C@@H](C)C(=O)C(C)(C)[C@@H](O)CC(=O)O2)n(CCNC(=O)OC(C)(C)C)n1`, the growth with SK-MEL-2 melanoma was 75.6% (inactive); in the experiment with EKVX NSCLC, 78.3% (inactive); in the experiment with SN12C renal it was 84% (inactive); in the experiment with UO-31 renal it was 55.5% (inactive); with TK-10 renal, 76.8% (inactive); in the experiment with ACHN renal, 77.8% (inactive). Besides, the growth in the experiment on CAKI-1 renal is 46.4% (inactive); in the experiment with A498 renal it was 56.6% (inactive); with HL-60(TB) leukemia, 8.76% (active); in the experiment on CCRF-CEM leukemia it was 63.9% (inactive).

For `CCOC(=O)c1cncn1C(C)c1ccccc1` (stereo unspecified), the growth was 105% (inactive) in the experiment with SK-MEL-2 melanoma; 98.2% (inactive) with EKVX NSCLC; 102% (inactive) in the experiment on SN12C renal; 81% (inactive) in the experiment on UO-31 renal; 95.2% (inactive) in the experiment on TK-10 renal; 102% (inactive) with ACHN renal. Also, the growth is 94.6% (inactive) in the experiment on CAKI-1 renal, 134% (inactive) in the experiment on A498 renal, 104% (inactive) in the experiment on HL-60(TB) leukemia and 94.7% (inactive) in the experiment with CCRF-CEM leukemia.
